# Values joined by “and” are separate entries in the source; they are usually repeats but may differ in a detail not shown here. Identical values can stand only once. Hit rate of the full screen: of about 16,000 compounds, about 5,800 (36%) were called active. Not shown: some 23% with an inconclusive outcome. The call rests on the fitted dose curve; in most records, active means well fitted curve in the direction sought with a large enough effect; inconclusive means small, poorly fitted or top-dose-only effect, or effect the other way; inactive means no such curve, though single readings can be large or run the other way. This is one part of the list.
# Target: Cytochrome P450 2C19 (Homo sapiens) (UniProt P33261)
# Assay: Cytochrome panel assay with activity outcomes
# Details: recombinant CYP, pro-luciferin dealkylation, luminescence, p450-cyp2c19; series mostly up to 57.1 µM
# On the % scale 0 is the no-effect control and ±100 the full control effect.
# Sequence of Cytochrome P450 2C19 (Homo sapiens) (P33261 whole entry, looked up): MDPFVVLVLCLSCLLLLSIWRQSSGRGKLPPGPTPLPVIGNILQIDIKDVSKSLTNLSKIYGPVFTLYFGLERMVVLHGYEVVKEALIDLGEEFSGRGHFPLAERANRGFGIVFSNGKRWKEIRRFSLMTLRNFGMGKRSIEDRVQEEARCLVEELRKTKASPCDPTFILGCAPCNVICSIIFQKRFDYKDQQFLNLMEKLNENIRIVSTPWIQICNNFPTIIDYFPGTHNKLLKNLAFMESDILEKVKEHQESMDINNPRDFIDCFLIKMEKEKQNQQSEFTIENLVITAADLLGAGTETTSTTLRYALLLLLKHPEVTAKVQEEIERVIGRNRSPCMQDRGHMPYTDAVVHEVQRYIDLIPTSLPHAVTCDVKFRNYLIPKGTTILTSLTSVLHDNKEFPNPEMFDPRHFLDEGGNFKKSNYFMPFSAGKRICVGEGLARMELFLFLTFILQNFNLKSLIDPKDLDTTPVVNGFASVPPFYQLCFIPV
Compound,"activity, negative = inhibition",AC50
Cc1ccnc(NS(=O)(=O)c2ccc(N=[N+]=[N-])cc2)n1,39.6% [at 11.4 µM] (inactive),–
COc1ccc(/C=N/NC(=O)c2cccc([N+](=O)[O-])c2)cc1OS(=O)(=O)c1ccc(C)cc1,–,3.16 µM (active)
Cc1ccc2cc(CCNC(=O)c3ccc(Br)o3)c(=O)[nH]c2c1,–,2.24 µM (active)
Cc1ccccc1-n1nc2c(c1NC(=O)c1ccc(S(=O)(=O)N(C)C)cc1)CSC2,–,inactive
COc1cc(C2C(C#N)=C(N)N(Nc3ccccc3)C3=C2C(=O)CC(C)(C)C3)ccc1OCc1ccccc1 (stereo not drawn),–,6.31 µM (active)
O=C1C2CCCN2C(c2ccc(F)cc2)N1c1nccs1 (stereo not drawn),–,14.1 µM (active)
CCOc1ccc(NCc2nnc(SCc3ccccc3Cl)n2-c2ccccc2)cc1,–,2 µM (active)
COc1ccc2[nH]cc(CCNc3ncnc4ccc(-c5ccccc5OC)cc34)c2c1,–,2 µM (active)
CCN(CC)CCNC(=O)c1cc(S(C)(=O)=O)ccc1OC,–,inactive
CCNc1ncc2nc(C)c(=O)n(Cc3cccc(OC)c3)c2n1,–,10 µM (active)
NNC(=O)c1ccncc1,–,inactive
Cc1ccc(N2CC(C(=O)Nc3cc(C)on3)CC2=O)cc1 (stereo not drawn),–,5.62 µM (active)
O=C(c1cc(C(F)(F)F)cc(C(F)(F)F)c1)N1CCC2(CC1)CCN(c1ncccn1)CC2,–,inactive
COc1ccc(C2=NOC(C(=O)N3CCCc4ccccc43)C2)cc1 (stereo not drawn),–,15.8 µM (active)
COc1ccc(-c2ccc3c(n2)CCCN3C[C@H](O)CN2CCCc3nc(-c4ccc(Br)cc4)ccc32)cc1,0.393% [at 11.4 µM] (inactive) and -39.5% [at 11.4 µM] (inactive),–
N#Cc1cc2nc(O)c(O)nc2cc1[N+](=O)[O-],–,inactive
COC(=O)c1nn(-c2ccccc2)c(-c2ccccc2)c1C(=O)c1ccccc1,–,8.91 µM (active)
CC(C)CO[C@H](c1ccc2c(c1)OCO2)[C@H](C)Br,–,0.0631 µM (active)
O=C(NNS(=O)(=O)c1ccccc1)c1cccnc1,9.95% [at 11.4 µM] (inactive),–
CC1(C)Oc2cc(N)c([N+](=O)[O-])cc2O1,–,10 µM (active)
COCC(=O)N1CCC[C@@]2(CCN(C(=O)Nc3cccc(F)c3)C2)C1,–,inactive
COC(=O)C(CCSC)NC(=O)c1cccc([N+](=O)[O-])c1 (stereo not drawn),–,14.1 µM (active)
FC(F)(F)c1ccccc1-n1ccnc1,–,inactive
Cc1ccc(C(c2ccc(C)o2)c2cccc([N+](=O)[O-])c2O)o1,–,3.55 µM (active)

Compound,"activity, negative = inhibition",AC50
CCc1ccc(C(=O)N2CCC(c3nc4ccccc4s3)CC2)cc1,–,14.1 µM (active)
Clc1ccc2c(c1)N=C(N1CCNCC1)c1ccccc1N2,–,inactive
CCn1c2ccccc2c2cc(NS(=O)(=O)c3ccccc3C)ccc21,–,0.282 µM (active)
Cc1ccc(CC(=O)N2CC(C)OC(C)C2)cc1 (stereo not drawn),–,8.91 µM (active)
C/C(=C\C(=O)c1ccc(Br)cc1)NCc1ccc2c(c1)OCO2,–,8.91 µM (active)
CC(C)N(C(=O)CSc1nc2ccccc2n1-c1ccccc1)C(C)C,–,7.94 µM (active)
COc1ccc2nc3c(c([Si](C)(C)C(C)(C)C)c2c1)Cn1c-3cccc1=O,–,2 µM (active)
NC(N)=N[C@H](CCC(=O)O)C(=O)O,–,inactive
CO[C@@H]1/C=C\CC(=O)N[C@@H](C)C(=O)OC[C@H](NS(=O)(=O)c2ccc(C)cc2)[C@H](C)/C=C\CC(=O)OC[C@H]1C,-0.432% [at 11.4 µM] (inactive),–
CC(=O)NCCNc1nc(-c2ccccc2Cl)nc2ccccc12,–,3.98 µM (active)
c1ccc2c(NCCN3CCOCC3)nc(-c3ccoc3)nc2c1,–,inactive
Nc1nc(-c2cccc([N+](=O)[O-])c2)cc(-c2cc(-c3cccc([N+](=O)[O-])c3)nc(N)n2)n1,14.8% [at 11.4 µM] (inactive),–
O=C(Nc1ccnc(-c2cccnc2)n1)c1cccc(Cl)c1Cl,–,2.82 µM (active)
CC(=O)N1CCC[C@@]2(CCN(c3ncccn3)C2)C1,–,inactive
Cc1ccc(/C=N\NC(=O)c2cc(OCC(F)(F)F)ccc2OCC(F)(F)F)cc1,–,inactive
NC[C@@H]1O[C@H](c2ccccc2)Cc2c1ccc(O)c2O,–,1 µM (active)
S=C(CSc1ccccc1)Nc1cccc2ccccc12,–,0.794 µM (active)
CC(C)c1ccc(C(=O)CC2(O)C(=O)N(CN3CCOCC3)c3ccccc32)cc1 (stereo not drawn),–,2.24 µM (active)
CCCCSC(=S)N(C)C1CCS(=O)(=O)C1 (stereo not drawn),–,3.98 µM (active)
CCCN(CCC)C(=O)[C@@H](CCC(=O)O)NC(=O)c1ccccc1,–,inactive
O=C(NOC(=O)c1cc(Br)ccc1Cl)c1cccs1,–,inactive
O=C(O)CNC(=O)c1ccccc1O,26.9% [at 11.4 µM] (inactive),–
C=CC(=O)NC(NC(=O)C=C)c1ccc(Br)cc1,–,15.8 µM (active)
C[C@@H]1c2ccccc2CN1CC1=NCCN1,–,inactive

Compound,"activity, negative = inhibition",AC50
CC(=O)N=c1sccn1CC(=O)c1ccc([N+](=O)[O-])cc1,–,10 µM (active)
Clc1ccc(Cc2nc(-c3cccnc3)no2)cc1,–,1.78 µM (active)
Cc1ccccc1[C@@H](OCCN(C)C)c1ccccc1,–,inactive
Cc1c(NC(=S)/C=C2\N(C)c3ccccc3C2(C)C)c(=O)n(-c2ccccc2)n1C,–,14.1 µM (active)
COc1cc(/C=C(\C#N)C(=O)c2ccc(O)c(O)c2)cc(I)c1O,–,inactive
CC(C)(C)C(=O)NC(Nc1cccc2cccnc12)C(Cl)(Cl)Cl (stereo not drawn),–,0.794 µM (active)
COc1ncc2nc(-c3cc(F)cc(F)c3)c(=O)n(CCC#N)c2n1,–,inactive
Nc1cc(-c2ccncc2)c[nH]c1=O,–,5.01 µM (active)
Cc1cnc(CNc2nc(-c3ccccc3C)nc3ccccc23)cn1,–,inactive
O=c1n(-c2ccccc2)c(=O)n2n1CC[C@H]1/C(=N\OCc3ccccc3)[C@H]3O[C@@H]3[C@@H](O)[C@@H]12,44.7% [at 11.4 µM] (inactive),–
CN(C)Cc1ccccc1-c1cncnc1NC1CC1,–,inactive
COc1ccc(C(=O)Nc2ccc(NC(=O)c3ccco3)c(Cl)c2)cc1OC,–,inactive
COCCNC(=O)Cn1cnc2ccc(S(=O)(=O)N3CCC(C)CC3)cc2c1=O,–,inactive
COc1ccccc1C/C(N)=N/OC(=O)c1ccc(C)c([N+](=O)[O-])c1,–,8.91 µM (active)
CN(C)Cc1ccccc1-c1ccc2ncnc(N(C)C)c2c1,–,inactive
O=C1c2ccccc2C(=O)N1CCSC(=S)N1CCOCC1,–,1.58 µM (active)
CC(=O)OC[C@@H]1O[C@@H](O/N=C2/C[C@@H](O)[C@@H](O)[C@@H]3[C@@H]4C(=O)N(C5CCCCC5)C(=O)[C@H]4CC[C@H]23)[C@H](OC(C)=O)[C@H](OC(C)=O)[C@@H]1OC(C)=O,9.71% [at 11.4 µM] (inactive),–
C=CC[C@@H]1C=C[C@@H](O/N=C(/C)CCC(=O)OC[C@@H]2O[C@H](C#Cc3ccccc3)C=C[C@@H]2Oc2ccc(C)cc2)[C@@H](CO)O1,-42.3% [at 11.4 µM] (inactive),–
CCC#CCOCC(=O)Nc1ccccc1,–,inactive
Cc1ccc(Cl)cc1N1CCN(S(=O)(=O)c2ccc3c(c2)OCCO3)CC1,–,3.98 µM (active)
O=C(N/N=C/c1ccc(Br)s1)c1ccccc1[N+](=O)[O-],–,12.6 µM (active)
Cc1ccc(C(=O)c2ccc(CC(=O)O)n2C)cc1,–,inactive
O=C(O)C1CCN(c2ncnc3ccc(-c4ccccc4C(F)(F)F)cc23)CC1,–,inactive
O=C(O)C1=CC(=C(c2ccc(O)c(C(=O)O)c2)c2ccc(O)c(C(=O)O)c2)C=CC1=O,–,25.1 µM (active)

Compound,"activity, negative = inhibition",AC50
Cc1ccc(N=Nc2c(N)[nH]n3c(=O)c4c(nc23)CCCC4)cc1,–,25.1 µM (active)
Cc1ccccc1C(=O)c1c[nH]c(C(=O)NCC2CCCO2)c1 (stereo not drawn),–,1 µM (active)
COc1ccc(-n2c(=O)c(C)nc3cncnc32)cc1,–,inactive
Cc1ccc(C)c(-c2cc(C(=O)Nc3nccs3)c3ccccc3n2)c1,–,10 µM (active)
CN(NC(=O)NN)c1ncc(C(F)(F)F)cc1Cl,–,10 µM (active)
Cc1ccccc1-c1cc(N(C)Cc2ccco2)ncn1,–,6.31 µM (active)
O=C(Nc1cccc(F)c1)/C(=C\c1ccco1)NC(=O)c1cccs1,–,14.1 µM (active)
O=C(Nc1ccc2ccccc2c1)[C@H]1C[C@@H]1[C@H](NP(=O)(c1ccccc1)c1ccccc1)c1ccccc1,–,3.16 µM (active)
Cc1ccc(C(=O)COC(=O)CNC(=O)C(c2ccccc2)c2ccccc2)cc1[N+](=O)[O-],–,5.01 µM (active)
CN(C)CCNc1nc2c(c(=O)n(C)c(=O)n2C)n1C,-4.31% [at 11.4 µM] (inactive),–
O=C(O)c1cc([N+](=O)[O-])ccc1NCCCc1ccccc1,–,inactive
COC(=O)C1CC1C(NC(=O)[C@H]1CCCCN1)c1ccccc1 (stereo partly drawn),–,inactive
C/C=C\C(=O)N(CC)c1ccccc1C,-41.5% [at 25.6 µM] (inactive),–
O=C(Nc1ccc2nc(SCc3ccc(Cl)cc3)sc2c1)c1ccccc1C(=O)N1CCOCC1,–,3.98 µM (active)
O[C@@](CCN1CCCCC1)(c1ccccc1)C1CCCCC1,–,inactive
Oc1cc2c(cc1O)[C@H](c1ccccc1)CNCC2,–,inactive
COc1ccc(NC(=O)N2CCCC3(CCN(S(C)(=O)=O)CC3)C2)cc1,–,inactive
C[N+](C)(C)CCCCCCCCCC[N+](C)(C)C,–,inactive
CCOC(=O)N1CCN(CC(=O)c2ccc3c(c2)CCN3)CC1,–,14.1 µM (active)
Cc1ccc2c(c1)N(CCC(=O)NCc1cccnc1)C(=O)CO2,–,8.91 µM (active)
Cc1[nH]nc(-c2ccc(OCc3cnn(-c4ccccc4)c3)cc2O)c1Oc1ccccc1F,–,1.78 µM (active)
